Results reported in the supplement of paper PMC5499739.
Whole data set: some 16,000 sequences, median “Z-score” near -0.37, cut for the highest 2% near 3.1. Only a selection was taken, and the highest values are over-represented in it overall.

Tested on: RBM10 RRM1-ZnF-RRM2 (GST-tagged construct)
Experiment: RNAcompete 7-mer binding Z-score; higher = stronger binding preference
Method in brief: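 A designed pool of 241 399 RNAs, each up to 41 nt and transcribed from microarray-derived DNA templates, was used at 1.5 nmol with 20 pmol of GST-tagged RBM10 constructs. The mixture, in 1 ml Hepes pH 7.8 buffer with KCl, NaCl, glycerol, DTT, BSA and glutathione Sepharose beads, was held 30 min at 4°C and then washed four times for 2 min at 4°C. Bound RNA was read out by microarray hybridisation, and enrichment of each heptamer motif was scored as a one-sided Z-score over the probes carrying it.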

Row | Sequence | RNAcompete 7-mer binding Z-score
1 | CCGUCCA | -0.704
2 | UGCUGCG | -0.34
3 | GAGGGGU | 3.64
4 | AGGGUAU | 3.41
5 | GGUAUGU | 1.33
6 | CAUGGGA | 2.16
7 | UGGUGUG | 2.21
8 | UGGUGGU | 2.37
9 | GAUGGUA | 2.46
10 | UAGGGUC | 2.16
11 | AGUCGCA | -0.122
12 | GCUGGGU | 1.78
13 | AUCUCGC | -0.894
14 | CGAACGC | -0.256
15 | GGUAAAG | 3.35
16 | AUGGGCA | 2.7
17 | AGGUUAC | 0.538
18 | GUCUAUA | -0.479
19 | GAUAGGG | 4.38
20 | GGGAAGU | 2.76
21 | GCGCUGU | -0.191
22 | UAGGUAG | 2.27
23 | ACGAAUA | -0.238

Row | Sequence | RNAcompete 7-mer binding Z-score
24 | GGGAUGA | 3.59
25 | AAUCGCU | -0.825
26 | UGGAUGC | 0.778
27 | GGGGUUU | 2.36
28 | GACAAGU | 0.148
29 | AAAGGAG | 3.75
30 | AGUGGAA | 3.21
31 | AGGUAGC | 0.862
32 | GGGAUGU | 2.88
33 | CAGGAAA | 1.26
34 | AUAGGGA | 2.9
35 | CAGGGAU | 2.41
36 | UACUUUA | -0.948
37 | UGGGGCC | 0.76
38 | GGGUGAA | 3.66
39 | GAGGGCA | 1.99
40 | CGGAAGG | 2.53
41 | AGAGCGG | 1.46
42 | CCAGCUA | -0.719
43 | AGGGGUA | 3.66
44 | GGGAACA | 3.06
45 | ACUGGGG | 1.58
46 | GCCAGCA | -0.205

Row | Sequence | RNAcompete 7-mer binding Z-score
47 | GCGAGGA | 2.06
48 | GAACGGG | 4.29
49 | AGUGGUG | 2.24
50 | CACGUUA | -0.406
51 | AGGAGGG | 3.31
52 | CGAGCGG | 3.33
53 | CCACUCG | -0.73
54 | AUAAGAA | 0.177
55 | AGAACAU | -0.398
56 | UGGUAGA | 1.89
57 | AAAUGGU | 2.73
58 | GGGGAAA | 3.02
59 | CCCAAUA | -0.759
60 | AAGGUAG | 3.82
61 | GAAUGGU | 2.65
62 | GAGUGGU | 2.52
63 | GAGGAAA | 2.2
64 | UUGGGGG | 3.03
65 | UAAGGCU | 0.224
66 | GGAUUGG | 3.28
67 | AGAGGGG | 1.94
68 | AGGGACG | 2.37
69 | UUCCGUC | -0.726

Row | Sequence | RNAcompete 7-mer binding Z-score
70 | GUGGGAC | 2.4
71 | AACACGU | -0.3
72 | GGGGAUA | 3.16
73 | UCCUGUA | -0.795
74 | AAAAGGG | 3.58
75 | UUUGUCC | -0.85
76 | AAGGGUU | 3.94
77 | UGGGGCG | 2.66
78 | AACCACA | -0.275
79 | UGAGAGG | 1.8
80 | UGUGGGA | 2.96
81 | UGAAGAU | -0.00877
82 | AUCUCUG | -0.846
83 | GGAGGAU | 2.27
84 | UGGGAGG | 4.58
85 | AAGGCAA | 1.95
86 | CAGAAGG | 2.37
87 | GGUGGUG | 3.25
88 | GUCGCUG | 0.0495
89 | AACCCUU | -1.03
90 | AUAAGCU | -0.391
91 | AAAAGGU | 2.52
92 | GGAGGGA | 3.6

Row | Sequence | RNAcompete 7-mer binding Z-score
93 | ACCAGGC | -0.136
94 | UAAGGAU | 1.55
95 | GUCCAAA | -0.424
96 | AGCAUUU | -0.726
97 | UCAACGC | -0.584
98 | UAAAGGG | 2.65
99 | UCAGCUU | -0.905
100 | UUCCAGC | -0.715
101 | GAACAGA | 0.745
102 | AGGGUAA | 4.77
103 | CAGGGUU | 2.05
104 | AUCGGCG | 0.337
105 | GAGGGAC | 2.02
106 | AAGGAGG | 4.62
107 | UACCCCU | -0.65
108 | UCAGGGA | 2.05
109 | UGCUUGC | -0.73
110 | GUCAGUU | -0.289
111 | AGGGGUC | 1.76
112 | UGUAACU | -0.358
113 | AAGGAUG | 3.89
114 | CACGGGG | 2.77
115 | UAGGGUG | 4.51

Row | Sequence | RNAcompete 7-mer binding Z-score
116 | GGGGUAG | 4.58
117 | GAUGGGU | 3.01
118 | UUAGGCC | -0.471
119 | UUGUGUG | 0.0604
120 | GGUGGCA | 2.34
121 | AAAGCAA | 0.563
122 | UGGAGUG | 2.72
123 | CGGAUCA | 0.578
124 | GAGGAUG | 2.57
125 | CCGUAUC | -0.876
126 | UGGCGGG | 3.19
127 | GCGACGC | -0.253
128 | CGGGAUA | 1.44
129 | AGUGGGG | 4.66
130 | AGGGGAU | 3.41
131 | AGGUGAU | 1.62
132 | UGCGCAG | 0.0677
133 | UGGUGAA | 1.22
134 | UCAAUUC | -0.752
135 | GAUGGUG | 2.77
136 | CAUGGGU | 2.58
137 | GCGGGUA | 2.5
138 | GGGCGGG | 3.52

Row | Sequence | RNAcompete 7-mer binding Z-score
139 | GUGAGGG | 4
140 | AAGGGAU | 3.44
141 | GGGGGCG | 2.58
142 | GAAAAUG | 1.46
143 | AGCAAGU | -0.0343
144 | GAACGGC | 0.84
145 | AGGUAUG | 1.95
146 | UCGCGCA | -0.595
147 | UUAGCGC | -0.617
148 | CCCUCAG | -0.81
149 | GUGGUGG | 3.78
150 | AAGUGGU | 1.6
151 | GAGGGUC | 1.39
152 | UGAGGAG | 1.94
153 | ACGGAGG | 2.57
154 | GCAGGGA | 2.94
155 | AGGGUAC | 2.7
156 | AGGGAGU | 3.13
157 | GAGUAGU | 0.68
158 | CAAGGGU | 2.85
159 | GAGUAGA | 1.4
160 | CGAUAUC | -0.5
161 | GCUCGCA | -0.373

Row | Sequence | RNAcompete 7-mer binding Z-score
162 | GGGAAAG | 4.49
163 | GUGAGGC | 1.86
164 | GUAGUCU | -0.256
165 | UAAAGCC | -0.661
166 | CAGUACA | -0.0816
167 | UGCGACG | 0.13
168 | GGGGAUU | 2.36
169 | AGCAGAA | 0.701
170 | AAAAGGA | 3.25
171 | GGAUCGC | 0.538
172 | CUCGGGA | 0.228
173 | GGAGGAA | 3.08
174 | UGUAGGG | 3.34
175 | GUAAGUC | -0.0743
176 | UAAGGAG | 1.9
177 | GUCCGCA | -0.672
178 | CGUCUUU | -0.613
179 | CACAGGG | 2.49
180 | CGUUGGA | 0.548
181 | CAUCCCU | -0.69
182 | GUAAAGG | 3.36
183 | CUCUUCC | -0.879
184 | GUAAAAA | 0.253
